Assay results: the supplement of paper PMC7411054
Counter-ions that a name gives are not always drawn.

Legend:
Settings in all cases: treatment time: 24 h
A549-ACTB-RAB5A [1] = assay: lowest phenotypically active concentration; higher = less potent
Method in brief: (§1)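 Fifteen reporter lines derived from A549, HepG2 and WPMY1 cells by gene editing, carrying BFP for segmentation plus GFP and RFP/FusionRed markers, were exposed to 0.3, 1, 3 or 9 µM for 24 h in four wells each and imaged live. Live-cell features from each well were normalised to solvent control wells. A well set counted as deviating when ≥3 of 4 wells lay beyond the 95th percentile of control Euclidean distances, and as reproducible when the median replicate Pearson correlation exceeded the 95th percentile of non-replicates. Phenotypic activity was assigned only when both criteria were met.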

A549-CANX-COX4 [2] = assay: as above
Method in brief: as §1

A549-GM130-SQSTM1 [3] = assay: as above
Method in brief: as §1

A549-TP53BP1-CLTA [4] = assay: as above
Method in brief: as §1

A549-TUBA1B-RELA [5] = assay: as above
Method in brief: as §1

A549-ACTB-RAB5A [6] = assay: phenotypically active (imaging signature differs from DMSO and reproducible) at any of 0.3-9 uM (binary (1 = active, 0 = inactive)); higher = active
Method in brief: as §1

A549-CANX-COX4 [7] = assay: as above
Method in brief: as §1

A549-GM130-SQSTM1 [8] = assay: as above
Method in brief: as §1

A549-TP53BP1-CLTA [9] = assay: as above
Method in brief: as §1

A549-TUBA1B-RELA [10] = assay: as above
Method in brief: as §1

HepG2-ACTB-RAB5A = assay: as above
Method in brief: as §1

HepG2-CANX-COX4 = assay: as above
Method in brief: as §1

HepG2-GM130-SQSTM1 = assay: as above
Method in brief: as §1

HepG2-TP53BP1-CLTA = assay: as above
Method in brief: as §1

HepG2-TUBA1B-RELA = assay: as above
Method in brief: as §1

WPMY1-ACTB-RAB5A = assay: as above
Method in brief: as §1

WPMY1-CANX-COX4 = assay: as above
Method in brief: as §1

WPMY1-GM130-SQSTM1 = assay: as above
Method in brief: as §1

WPMY1-TP53BP1-CLTA = assay: as above
Method in brief: as §1

WPMY1-TUBA1B-RELA = assay: as above
Method in brief: as §1

Row | Structure (SMILES) | lowest phenotypically active concentration (A549-ACTB-RAB5A [1]) [µM] | lowest phenotypically active concentration (A549-CANX-COX4 [2]) [µM] | lowest phenotypically active concentration (A549-GM130-SQSTM1 [3]) [µM] | lowest phenotypically active concentration (A549-TP53BP1-CLTA [4]) [µM] | lowest phenotypically active concentration (A549-TUBA1B-RELA [5]) [µM] | phenotypically active (A549-ACTB-RAB5A [6]) | phenotypically active (A549-CANX-COX4 [7]) | phenotypically active (A549-GM130-SQSTM1 [8]) | phenotypically active (A549-TP53BP1-CLTA [9]) | phenotypically active (A549-TUBA1B-RELA [10]) | phenotypically active (HepG2-ACTB-RAB5A) | phenotypically active (HepG2-CANX-COX4) | phenotypically active (HepG2-GM130-SQSTM1) | phenotypically active (HepG2-TP53BP1-CLTA) | phenotypically active (HepG2-TUBA1B-RELA) | phenotypically active (WPMY1-ACTB-RAB5A) | phenotypically active (WPMY1-CANX-COX4) | phenotypically active (WPMY1-GM130-SQSTM1) | phenotypically active (WPMY1-TP53BP1-CLTA) | phenotypically active (WPMY1-TUBA1B-RELA)
1 | O=C(Cc1ccc(-c2ccc(OCCN3CCOCC3)cc2)cn1)NCc1ccccc1 | ≤ 0.3 | ≤ 0.3 | ≤ 0.3 | ≤ 0.3 | ≤ 0.3 | 1 (active) | 1 (active) | 1 (active) | 1 (active) | 1 (active) | 1 (active) | 1 (active) | 1 (active) | 1 (active) | 1 (active) | 1 (active) | 1 (active) | 1 (active) | 1 (active) | 1 (active)
2 | O=C(NCc1cccc(O)c1)Nc1nc(-c2ccncc2)cs1 [RKI 1447 dihydrochloride] | ≤ 0.3 | ≤ 0.3 | ≤ 0.3 | ≤ 0.3 | ≤ 0.3 | 1 (active) | 1 (active) | 1 (active) | 1 (active) | 1 (active) | 1 (active) | 1 (active) | 1 (active) | 1 (active) | 1 (active) | 1 (active) | 1 (active) | 1 (active) | 1 (active) | 1 (active)
3 | COc1cc(/C=C/c2ccc(OC)cc2OC)cc(OC)c1 | 3 | 1 | 3 | 1 | 3 | 1 (active) | 1 (active) | 1 (active) | 1 (active) | 1 (active) | 1 (active) | 1 (active) | 1 (active) | 1 (active) | 1 (active) | 1 (active) | 1 (active) | 1 (active) | 1 (active) | 1 (active)
4 | Nc1nccc2c1ncn2[C@@H]1C=C(CO)[C@@H](O)[C@H]1O [3-Deazaneplanocin A hydrochloride] | ≤ 0.3 | 1 | 3 | ≤ 0.3 | 3 | 1 (active) | 1 (active) | 1 (active) | 1 (active) | 1 (active) | 1 (active) | 1 (active) | 1 (active) | 1 (active) | 1 (active) | 1 (active) | 1 (active) | 1 (active) | 1 (active) | 1 (active)
5 | CN(C)CCCNc1c2c(=O)n(C)c(=O)nc-2n(C)c2ccccc12 | 9 | 9 | 9 | 9 | 9 | 1 (active) | 1 (active) | 1 (active) | 1 (active) | 1 (active) | 1 (active) | 1 (active) | 1 (active) | 1 (active) | 1 (active) | 1 (active) | 1 (active) | 1 (active) | 1 (active) | 1 (active)
6 | CC(C)c1cc(-c2n[nH]c(=O)n2-c2ccc3c(ccn3C)c2)c(O)cc1O [ganetespib] | ≤ 0.3 | ≤ 0.3 | ≤ 0.3 | ≤ 0.3 | ≤ 0.3 | 1 (active) | 1 (active) | 1 (active) | 1 (active) | 1 (active) | 1 (active) | 1 (active) | 1 (active) | 1 (active) | 1 (active) | 1 (active) | 1 (active) | 1 (active) | 1 (active) | 1 (active)
7 | C[C@H]1[C@H]2CC[C@H]3[C@@H]4CC=C5C[C@@H](N(C)C)CC[C@]5(C)[C@H]4CC[C@]23CN1C [Conessine] | 1 | 9 | 1 | 3 | 1 | 1 (active) | 1 (active) | 1 (active) | 1 (active) | 1 (active) | 1 (active) | 1 (active) | 1 (active) | 1 (active) | 1 (active) | 1 (active) | 1 (active) | 1 (active) | 1 (active) | 1 (active)
8 | NC(=O)Nc1sc(-c2ccc(F)cc2)cc1C(N)=O | 3 | 3 | 3 | 9 | 3 | 1 (active) | 1 (active) | 1 (active) | 1 (active) | 1 (active) | 1 (active) | 1 (active) | 1 (active) | 1 (active) | 1 (active) | 1 (active) | 1 (active) | 1 (active) | 1 (active) | 1 (active)
